This excerpt belongs to a sample that is enriched for hits.
Pf Dd2 growth – blocks in vitro growth of P. falciparum Dd2; P. falciparum Dd2 growth, SYBR Green, 72 h; Potency, µM (top dose mostly 28.9 µM), without a hit: top-dose activity, negative = inhibition, usual class: inhibitors; 4.3% of 120,000 active; AID 1347417; active = well fitted inhibition curve with a large enough effect;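 also: plate controls were DMSO vehicle for no effect and reference drug for full effect; nearly all actives have a fitted effect of over 65% in size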
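Infected erythrocytes (Dd2, 0.3% parasitemia, 2.5% hematocrit final) are added to compound in RPMI-1640/Albumax II medium, grown 72 h at 37C in low oxygen, then lysed with saponin/Triton-X containing SYBR Green and read by fluorescence.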
Starred values were filed as active, the others as inactive; i = inactive; [ ] = remark or other dose. Potency is read from the fitted curve at half-maximal effect.

SMILES	Pf Dd2 growth
COc1ccc(Cl)cc1NC(=O)c1nnn(Cc2cccc(C(F)(F)F)c2)c1N	-0.6%
COc1ccc(-n2nc(C3CCCN(C(=O)c4ccccc4)C3)[nH]c2=O)cc1 (configuration not stated)	11.2µM*
COc1ccc(-c2nn(C)c3sc(C(=O)Nc4cc(OC)c(OC)c(OC)c4)cc23)cc1OC	11.2µM*
CCCNC(=O)c1cc2c(s1)CCN(C(C)=O)C2	5.5%
O=C(NCC1CCCN(C(=O)c2cc(=O)[nH]c(=O)[nH]2)C1)c1cccs1 (configuration not stated)	0.3%
Cc1cnc(C(=O)NC2C[C@H]3CC[C@@H](C2)N3C(=O)Nc2cccc(C(F)(F)F)c2)cn1 (some centres not stated)	-9.2%
CN1CCC(N2CCN(C(=O)C3CCCN(S(C)(=O)=O)CCC(=O)NCC3)CC2)CC1 (configuration not stated)	7.5%
CCn1cnnc1CC1CCN(C(=O)C2CCCCC2)C1 (configuration not stated)	13.6%
CN1CCC(N2C[C@@H]3C[C@H]2C(=O)N(Cc2ccc(OC(F)(F)F)cc2)c2ccccc2O3)CC1	10µM*
Cc1ccc(CN2C(=O)[C@@H]3C[C@@H](O)CN3C3(CN(CCC(C)C)C3)C2=O)o1	11.2µM*
Cc1cc(CNC(=O)[C@@H]2CCC[C@@H](NC(=O)NC3(c4ccccc4)CCOCC3)CN(C)C(=O)C2)no1	-11.1%
CN(C)c1ccc(CN2Cc3[nH]cnc3C[C@H]2C(=O)N2CCC(Cc3ccccc3)CC2)cc1	i
Cc1cn2nc(C(=O)Nc3ccc(Cl)cc3C)cc2c(N(C)Cc2ccccc2)n1	10µM*
O=C(c1ccc(Cl)cc1)N1CCC(N2CCNC2=O)CC1	10.1%
COc1cccc(CNC(=O)C(=O)Nc2ccc3nc4n(c(=O)c3c2)CCCCC4)c1	-9.1%
O=C(CCCc1ccccc1)N1CCCC1c1noc(COc2ccc(F)cc2)n1 (configuration not stated)	-28.1%
O=C1CC(c2ccccc2)N(C(=O)CNC(=O)c2ccc3cc[nH]c3c2)CCCCCN1 (configuration not stated)	10µM*
Cc1ccc(NC(=O)c2nnn(Cc3ccccc3)c2N)cc1C	5.9%
CC(C)(Oc1nn(Cc2cccc(Cl)c2)c2ccccc12)C(=O)NCc1ccncc1	-5.7%[44.1 µM]
O=C(Nc1ccccc1)Nc1cccc(-c2nnc3n2CCCC3)c1	i
Clc1ccccc1CSc1nc(NCCc2ccccc2)c2ccccc2n1	11.2µM*
CN1c2cc(C(=O)Nc3ccc(Br)cc3)ccc2C(=O)N2CCCCCC21 (configuration not stated)	-20.8%
N#Cc1ccc(C(=O)N2CCC(Cc3nc(-c4ccccc4)n[nH]3)C2)cc1 (configuration not stated)	i
CC(C)CCN1CC2(CCCN(C(=O)Cn3ccc(=O)[nH]c3=O)C2)CCC1=O (configuration not stated)	-5.2%
COc1ccc(-c2cc(=O)oc3c4c(ccc23)OCN(Cc2ccccc2)C4)cc1	0.891µM*
SMILES	Pf Dd2 growth
Cc1nc(CC(=O)N2CCC(Cc3nnc(CO)n3C)CC2)cs1	2.5%
COc1ccc(C2(C(=O)N3CCCC3c3nc(C4CCOCC4)no3)CC2)cc1 (configuration not stated)	28.6%
CNC(=O)[C@@H]1C[C@H](n2cc(CNC(=O)Nc3cc(F)ccc3F)nn2)CN1	2.2%
C[S+](=O)([O-])N1CCC(Cn2ccc3c(N4CCOCC4)nc(-c4cncnc4)cc32)CC1	-18.2%
O=C(Cc1ccccc1Cl)N1CCC[C@H]1c1nc(-c2ccccc2)no1	-17.5%
O=C([C@H]1CCC[C@H](O)C1)N1CCC(n2cnnc2)CC1	-15.2%
CCCNC(=O)N1CCC(OC2CCN(S(C)(=O)=O)CC2)CC1	20.1%
COc1cc(CNCc2cnn(C)c2C)ccc1OCC(O)CN1CCSCC1 (configuration not stated)	-12.5%
O=C(Cn1ncc2c3ccccc3n(Cc3ccc(F)cc3)c2c1=O)NC1CCCCCC1	i
COc1ccc(CCNc2nc(SCc3ccccc3Cl)nc3ccccc23)cc1OC	3.55µM*
CN(C)c1ccc(NC(=O)Cn2c(SCc3ccc(F)cc3)nc3ccncc32)cc1	i
COCCOC1CCOC2(CCN(C(=O)NCc3ccc(C)cc3)CC2)C1 (configuration not stated)	-20.5%
CC(=O)NC[C@H]1OC[C@@H](NCc2cccs2)[C@@H]1O	i
COc1ccc(-c2noc(-c3nc(-c4ccccc4F)no3)n2)cc1OC	22.2%
CNC(=O)c1ccc(Nc2nnc(-c3ccc(C)c(S(=O)(=O)N(C)C)c3)c3ccccc23)cc1	-10.9%
CN(C)Cc1ccc(-c2ccc(CO)cc2CO)cc1	-25.7%
COC1CCOC2(CCN(C(=O)COc3ccc(F)cc3)CC2)C1 (configuration not stated)	-5.8%
CN(Cc1ccccc1)C(=O)C[C@@H]1CCNC[C@@H]1Cc1cc(CSc2ccccc2)on1	10µM*
O=C(CCC[C@@H]1[C@H]2CCCN3CCC[C@@H](CN1C(=O)c1cccnc1)[C@@H]23)NCCCN1CCCC1	i
NCCc1n[nH]c(=O)n1-c1ccc2c(c1)OCO2	-4.6%
Cc1ccc(NC(=O)c2c(C)oc3ccc(O)c(CN4CCCCCC4)c23)c(C)c1	1.12µM*
O=C(C[C@@H]1CCNC[C@@H]1Cc1cc(COc2ccccc2)on1)NC1CCCCC1	-12.2%[44.1 µM]
Cn1c(C(=O)O)cc2c1CCN(Cc1ccc(F)cc1)C2	-22.5%
O=C(Nc1nc2c(s1)CCC2)C1CC(=O)N(c2n[nH]c3cc(Br)ccc23)C1 (configuration not stated)	-11.5%
Cn1cc(S(=O)(=O)c2ccccc2)c(=O)c2cc(F)c(N3CCCCC3)cc21	0.9%
SMILES	Pf Dd2 growth
Cc1cc(C)c(CN2CCCC23Cc2ccccc2CNC3=O)c(C)c1 (configuration not stated)	-4.6%
COc1ccc2c(c1)nc1n2[C@@H](CNC(C)C)COC1	i
COCCOC1CCN(C(=O)NCc2ccc(C)cc2)CC1	-2.4%
Cc1nnc(N2CCC(C(=O)NCCc3ccccc3Cl)CC2)c2nn(-c3ccccc3)c(C)c12	11.2µM*
COCCCNC(=O)C1(C)CN(Cc2ccccc2)Cc2ccc(NCC(C)C)nc21 (configuration not stated)	-24.1%[44.1 µM]
CCOC(=O)c1c(C)oc2nc(C)nc(N3CCN(c4cccc(C(F)(F)F)c4)CC3)c12	10µM*
COc1ccc(C(=O)N2CCC3(CC2)NC(=O)N(c2ccccc2)N3)cc1	7.0%
O=C(Nc1ccc2c(c1)OCCO2)N1c2ccccc2CC1c1nc(C2CC2)no1 (configuration not stated)	i[5.79 µM]
Cc1cccc(C(=O)N2CCc3cc(CNS(=O)(=O)c4cccs4)ccc32)c1	i
O=C(NC[C@H]1OC[C@@H](NC2CCCCC2)[C@@H]1O)C1CC1	-11.7%[44.1 µM]
CCOc1ccc(NC(=O)c2c(NC(=O)c3ccccc3F)sc3c2CCC3)cc1	i
COc1ccc(C(=O)N2CCC(c3noc(-c4cccnc4)n3)C2)cn1 (configuration not stated)	17.9%[5.79 µM]
Cc1cc(N2CCN(C)CC2)nc2ccc(NC(=O)Nc3ccccc3Cl)cc12	3.16µM*
O=C1CC(c2ccccc2)N(C(=O)CNC(=O)c2c[nH]c3ccccc23)CCCCCN1 (configuration not stated)	i
O=C(Cn1ncc2c3ccccc3n(Cc3ccc(F)cc3)c2c1=O)NCCC1=CCCCC1	42.7%[0.594 µM]
CCN1c2cc(C(=O)Nc3ccc(OC)c(OC)c3)ccc2C(=O)N2CCCC21 (configuration not stated)	-10.0%
COCCOc1ccc(C(=O)N[C@@H]2CN(C(=O)Nc3cccc(C(F)(F)F)c3)CCC[C@H]2O)cc1	i

Screening data (PubChem)
